PubChem BioAssay AID1159580 (chemical genetic matrix, 2015)
Out of some 5,500 compounds screened, about 2,000 (36%) were called active. Another 18% or so got no clear call; they are omitted. Rule as the data show it: active = normalized growth mostly below about 0.91 (no sharp cut-off); inconclusive = no clear call, values can overlap the other calls; inactive = mostly above about 0.92. This is one part of the list.

Test: chemical genetic growth profiling, strain panel (AID 1159580);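 also: tested at 20 µM; growth read once vehicle control cultures reached saturation at 30 °C; 1 = growth at the plate median or of vehicle wells; lower values mean less growth of the strain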
Conditions: S. cerevisiae deletion strains, growth OD
[1] = locus YAR019C, strain CDC15, active compounds read low
[2] = locus YBL105C, strain PKC1, active compounds read low
[3] = locus YBR135W, strain CKS1, active compounds read low
[4] = locus YBR136W, strain MEC1, active compounds read low
[5] = locus YBR160W, strain CDC28, active compounds read low
[6] = locus YDL017W, strain CDC7, active compounds read low
[7] = locus YDL028C, strain MPS1, active compounds read low
[8] = locus YDL101C, strain DUN1, active compounds read low
[9] = locus YDL108W, strain KIN28, active compounds read low
[10] = locus YDL132W, strain cdc53, active compounds read low
[11] = locus YDL214C, strain PRR2, active compounds read low
[12] = locus YDR052C, strain DBF4, active compounds read low
[13] = locus YDR054C, strain cdc34, active compounds read low
[14] = locus YDR226W, strain ADK1, active compounds read low
[15] = locus YDR477W, strain SNF1, active compounds read low
[16] = locus YER123W, strain YCK3, active compounds read low
[17] = locus YER133W, strain GLC7, active compounds read low
[18] = locus YFL009W, strain cdc4, active compounds read low
[19] = locus YFL029C, strain CAK1, active compounds read low
[20] = locus YFR003C, strain YPI1, active compounds read low
[21] = locus YFR019W, strain FAB1, active compounds read low
[22] = locus YFR028C, strain CDC14, active compounds read low
[23] = locus YGR040W, strain KSS1, active compounds read low
[24] = locus YGR052W, strain FMP48, active compounds read low
[25] = locus YGR092W, strain DBF2, active compounds read low
[26] = locus YHR030C, strain SLT2, active compounds read low
[27] = locus YHR079C, strain IRE1, active compounds read low
[28] = locus YHR082C, strain KSP1, active compounds read low
[29] = locus YHR205W, strain SCH9, active compounds read low
[30] = locus YIL147C, strain SLN1, active compounds read low
[31] = locus YJL095W, strain BCK1, active compounds read low
[32] = locus YJL128C, strain PBS2, active compounds read low
[33] = locus YJL157C, strain FAR1, active compounds read low
[34] = locus YJR016C, strain ILV3, active compounds read low
[35] = locus YJR066W, strain TOR1 (second series), active compounds read low
[36] = locus YJR066W, strain TOR1, active compounds read low
[37] = locus YKL048C, strain ELM1, active compounds read low
[38] = locus YKL067W, strain YNK1, active compounds read low
[39] = locus YKL101W, strain HSL1, active compounds read low
[40] = locus YKL193C, strain SDS22, active compounds read low
[41] = locus YKL203C, strain TOR2, active compounds read low
[42] = locus YLR113W, strain HOG1, active compounds read low
[43] = locus YLR133W, strain CKI1, active compounds read low
[44] = locus YLR403W, strain SFP1, active compounds read low
[45] = locus YML070W, strain DAK1, active compounds read low
[46] = locus YMR001C, strain CDC5, active compounds read low
[47] = locus YMR205C, strain PFK2 (second series), active compounds read low
[48] = locus YMR277W, strain FCP1, active compounds read low
[49] = locus YNL006W, strain LST8, active compounds read low
[50] = locus YNL020C, strain ARK1, active compounds read low
[51] = locus YNL161W, strain CBK1, active compounds read low
[52] = locus YNL183C, strain NPR1, active compounds read low
[53] = locus YNL207W, strain RIO2, active compounds read low
[54] = locus YNL222W, strain SSU72, active compounds read low
[55] = locus YNL307C, strain MCK1 (second series), active compounds read low
[56] = locus YOL078W, strain AVO1, active compounds read low
[57] = locus YOL136C, strain PFK27, active compounds read low
[58] = locus YOR061W, strain CKA2, active compounds read low
[59] = locus YOR119C, strain RIO1, active compounds read low
[60] = locus YOR231W, strain MKK1, active compounds read low
[61] = locus YOR329C, strain SCD5, active compounds read low
[62] = locus YPL031C, strain PHO85, active compounds read low
[63] = locus YPL153C, strain RAD53, active compounds read low
[64] = locus YPL204W, strain HRR25, active compounds read low
[65] = locus YPL209C, strain IPL1, active compounds read low
[66] = locus YPL256C, strain CLN2, active compounds read low
[67] = locus YPR025C, strain CCL1, active compounds read low
[68] = locus YPR106W, strain ISR1, active compounds read low
[69] = locus YPR111W, strain DBF20, active compounds read low
[70] = strain NNK1, active compounds read low
[71] = strain TSCII, active compounds read low

Measured: normalized growth

CC(C)(C)NC(=S)N/N=C\c1cc(Br)c(O)c(Br)c1
inactive: [1] 0.966 | [2] 0.969 | [3] 0.962 | [4] 0.965 | [5] 0.967 | [6] 0.966 | [7] 0.967 | [8] 0.959 | [9] 0.971 | [10] 0.955 | [11] 0.944 | [12] 0.971 | [13] 0.957 | [14] 0.946 | [15] 0.917 | [16] 0.917 | [17] 0.944 | [18] 0.962 | [19] 0.958 | [20] 0.971 | [21] 0.929 | [22] 0.952 | [23] 0.919 | [24] 0.968 | [25] 0.947 | [27] 0.926 | [28] 0.922 | [29] 0.938 | [30] 0.971 | [31] 0.875 | [32] 0.976 | [33] 0.957 | [34] 0.955 | [35] 0.932 | [36] 0.864 | [37] 0.951 | [38] 0.945 | [39] 0.927 | [40] 0.959 | [41] 0.897 | [42] 0.896 | [43] 0.928 | [44] 0.92 | [45] 0.959 | [46] 0.965 | [47] 0.949 | [48] 0.97 | [49] 0.965 | [50] 0.929 | [51] 0.969 | [52] 0.87 | [53] 0.964 | [54] 0.963 | [55] 0.898 | [56] 0.961 | [57] 0.938 | [58] 0.921 | [59] 0.932 | [60] 0.956 | [61] 0.969 | [62] 0.92 | [63] 0.953 | [64] 0.904 | [65] 0.966 | [66] 0.902 | [67] 0.966 | [68] 0.957 | [69] 0.955 | [70] 0.959 | [71] 0.965
active: [26] 0.768

Cc1cc(Br)c(O)c(/C=N\NC(=S)NC(C)(C)C)c1
active: [26] 0.752 | [42] 0.782 | [66] 0.838
inactive: [1] 0.98 | [2] 0.987 | [3] 0.971 | [4] 0.981 | [5] 0.978 | [6] 0.972 | [7] 0.972 | [8] 0.993 | [9] 0.969 | [10] 0.984 | [11] 0.922 | [12] 0.982 | [13] 0.98 | [14] 0.965 | [15] 0.91 | [16] 0.894 | [17] 0.879 | [18] 0.981 | [19] 0.973 | [20] 0.976 | [21] 0.959 | [22] 0.975 | [23] 0.893 | [24] 0.883 | [25] 0.823 | [27] 0.872 | [28] 0.97 | [29] 0.942 | [30] 0.981 | [31] 0.875 | [32] 0.952 | [33] 0.911 | [34] 0.99 | [35] 0.839 | [36] 0.899 | [37] 0.973 | [38] 0.934 | [39] 0.914 | [40] 0.98 | [41] 0.914 | [43] 0.917 | [44] 0.857 | [45] 0.917 | [46] 0.975 | [47] 0.944 | [48] 0.98 | [49] 0.98 | [50] 0.903 | [51] 0.975 | [52] 0.848 | [53] 0.976 | [54] 0.988 | [55] 0.893 | [56] 0.982 | [57] 0.947 | [58] 0.91 | [59] 0.967 | [60] 0.874 | [61] 0.988 | [62] 0.876 | [63] 0.906 | [64] 0.884 | [65] 0.981 | [67] 0.975 | [68] 0.987 | [69] 0.985 | [70] 0.982 | [71] 0.984

CNC(=S)N/N=C\c1cc(Br)cc(Br)c1O
active: locus YAL013W, strain DEP1, active compounds read low 0.794 | locus YBR229C, strain ROT2, active compounds read low 0.919 | locus YCL061C, strain MRC1, active compounds read low 0.861 | locus YDL134C, strain PPH21, active compounds read low 0.537 | locus YDR150W, strain NUM1, active compounds read low 0.755 | locus YEL061C, strain CIN8, active compounds read low 0.463 | locus YGR078C, strain PAC10, active compounds read low 0.912 | locus YGR229C, strain SMI1, active compounds read low 0.813 | [26] 0.237 | locus YJR043C, strain POL32, active compounds read low 0.814 | locus YJR075W, strain HOC1, active compounds read low 0.847 | locus YKL190W, strain CNB1, active compounds read low 0.36 | locus YLR039C, strain RIC1, active compounds read low 0.155 | locus YLR085C, strain ARP6, active compounds read low 0.139 | locus YLR262C, strain YPT6, active compounds read low 0.15 | locus YML094W, strain GIM5, active compounds read low 0.586 | locus YMR263W, strain SAP30, active compounds read low 0.743 | locus YMR307W, strain GAS1, active compounds read low 0.252 | locus YNL153C, strain GIM3, active compounds read low 0.875 | locus YNL298W, strain CLA4 (second series), active compounds read low 0.311 | locus YNL322C, strain KRE1, active compounds read low 0.817 | locus YNR030W, strain Alg12, active compounds read low 0.274 | locus YPL055C, strain LGE1, active compounds read low 0.485 | locus YPL241C, strain CIN2, active compounds read low 0.522 | locus YPR135W, strain CTF4, active compounds read low 0.334
inactive: [8] 0.912 | locus YHR087W, strain rtc3, active compounds read low 0.944 | locus YLR058C, strain SHM2 (second series), active compounds read low 1 | locus YMR219W, strain ESC1, active compounds read low 0.956
